From ChEMBL document CHEMBL3988442, “University of Dundee, Small-Polar-MMV Screening Library” (2021)
The campaign covered roughly 48,000 compounds. About 13,000 (27%) showed an effect of 50% or more. Some of the results follow.

system: Wolbachia pipientis; experiment: Anti-Wolbachia Cell-Based Screen; type: functional; set-up: scale not given: in the data most compounds retested in dose-response had high values; details: 5 µM

How did the “Percent Effect” value turn out when `NC(=O)C1CCN(C(=O)CCn2ccc3cc(Br)ccc32)CC1` was run?
Its value is 25.85%.

`Cc1noc(C)c1CCCNC(=O)Nc1cccc([S+](C)[O-])c1` (stereo not drawn) was tested. Which “Percent Effect” value did it give?
Its value is -8.91%.

`CC(C)(C)c1cc(=O)[nH]c(-c2ccccc2CN2CCCCCC2)n1` was tested. Which “Percent Effect” value did it give?
The value was 107.3%.

`O=C(c1ccc[nH]1)N1C[C@H]2CC[C@@H]1CN(C1Cc3ccccc3C1)C2` was tested. Which “Percent Effect” value did it give?
Its value is -8.418%.

`O=C(O)c1nn(CC2CC2)c2c1CN(S(=O)(=O)c1cccnc1)CC2` was tested. Which “Percent Effect” value did it give?
Its value is -14.04%.

How did the “Percent Effect” value turn out when `CCc1nc(CN2CCCN(C(=O)COC(C)C)CC2)cs1` was run?
The value was 23.5%.

How did the “Percent Effect” value turn out when `O=C(c1cc[nH]n1)N1CCc2c(nc(N3CCCCC3)[nH]c2=O)C1` was run?
Its value is 120.1%.

How did the “Percent Effect” value turn out when `N#Cc1ccccc1OCCN1CCCCC1Cn1cncn1` (stereo not drawn) was run?
Its value is -1.923%.

For `Cc1nc(CN2C(=O)COC3(CCN(Cc4ccsc4)CC3)C2C)cs1.O=C(O)C(F)(F)F` (stereo not drawn), which “Percent Effect” value is on record?
The value was 114.5%.

How did the “Percent Effect” value turn out when `Cc1ccccc1-n1cc(-c2ccnc(NC(CO)C(C)C)n2)cn1` (stereo not drawn) was run?
Its value is -0.3825%.

With `Cc1nn(-c2ccccc2Cl)c(C)c1CCC(=O)NCCS(C)(=O)=O` as the compound, how does the “Percent Effect” value read?
The value was 98.33%.

With `COc1ccccc1S(=O)(=O)N1CCC2(CC1)OCCCC2O` (stereo not drawn) as the compound, how does the “Percent Effect” value read?
The value was 6.351%.

How did the “Percent Effect” value turn out when `CNC(=O)C1Cn2ccnc2C2(CCN(c3ccc(C)nn3)CC2)O1` (stereo not drawn) was run?
The value was 1.376%.

`c1cnn(CCC2CCN(Cc3ccc4[nH]ccc4c3)CC2)c1` was tested. Which “Percent Effect” value did it give?
Its value is -20.25%.

For `N#Cc1ccccc1CC1CCCS(=O)(=O)C1` (stereo not drawn), which “Percent Effect” value is on record?
Its value is 23.18%.

Which “Percent Effect” value does the source give for `CCCS(=O)(=O)N1CCC(Nc2c(F)cc(C#N)cc2F)CC1` here?
The value was 13.62%.

With `Cc1ncc(CN2CCc3c(nc(-c4ccccn4)[nH]c3=O)C2)n1C` as the compound, how does the “Percent Effect” value read?
The value was 100.8%.

How did the “Percent Effect” value turn out when `Cc1cccc(-c2c[nH]c(C3CCCN3)n2)c1.Cl.Cl` (stereo not drawn) was run?
The value was -28.51%.

How did the “Percent Effect” value turn out when `CN1C(=O)CC[C@]12CC[C@@H](NC(=O)NCc1cccnc1)CC2.O=C(O)C(F)(F)F` was run?
The value was 120.2%.

With `CC(=O)N(CCc1nc(-c2cc(C(N)=O)co2)cs1)C(C)C` as the compound, how does the “Percent Effect” value read?
Its value is -2.269%.

For `CS(=O)(=O)N1CCN(c2ccnc(N3CCCCC3)n2)CC1`, which “Percent Effect” value is on record?
The value was 0.3412%.

Which “Percent Effect” value does the source give for `CCOc1ccc(Cl)c(C(=O)N2CCN(CC(C)(C)O)CC2)n1` here?
Its value is 117.3%.

With `O=C(NCc1cccnc1)N1CCSCC1CCO` (stereo not drawn) as the compound, how does the “Percent Effect” value read?
The value was -15.06%.

`CCOCC(=O)N(C)c1ccc(F)c(Cl)c1` was tested. Which “Percent Effect” value did it give?
Its value is 11.18%.

With `O=C(NCC1CCCOC1)c1ccc(-c2ccccc2)[nH]c1=O` (stereo not drawn) as the compound, how does the “Percent Effect” value read?
The value was 111.2%.

For `CNc1ccc(CC2CCCN(C(=O)c3cnc(C)nc3)C2)nn1` (stereo not drawn), which “Percent Effect” value is on record?
Its value is 2.499%.

For `Cc1ncc(CN2CCOCC2)c2cc(C(=O)c3ccc(Br)cc3)oc12.Cl`, which “Percent Effect” value is on record?
The value was 126.2%.

With `COc1cccc([C@@H]2CN(C3CCCC3)C[C@H]2C(=O)O)c1` as the compound, how does the “Percent Effect” value read?
Its value is -6.459%.

For `Cc1nccn1-c1ccc(CNS(=O)(=O)N2CCCC(C)C2)cn1` (stereo not drawn), which “Percent Effect” value is on record?
Its value is -3.486%.

With `O=C(Nc1cc(C(F)(F)F)c[nH]c1=O)c1ccco1` as the compound, how does the “Percent Effect” value read?
The value was -1.817%.

For `O=C(NCC(O)c1ccccc1C(F)(F)F)c1cccnc1` (stereo not drawn), which “Percent Effect” value is on record?
The value was -5.174%.

`COc1cc2c(cc1OC)CN(C(=O)Cn1nc(C)cc1C)CC2` was tested. Which “Percent Effect” value did it give?
The value was 1.135%.

`Fc1cccc(Nc2nc(N3CCCC3)nc3c2CNCC3)c1` was tested. Which “Percent Effect” value did it give?
The value was 142.6%.
